Screens from PubChem.
ATXN2 expr inh – ATXN2 expression inhibition. HEK-293 ATXN2-luciferase reporter, luminescence, 24 h. Potency, µM (doses to about 57 µM), for the others: top-dose activity change, negative = inhibition, usual class: inhibitors. 360,000 compounds, 0.72% hits. AID 1745845; further: on the % scale 0 is the no-effect control and ±100 the full control effect; nearly all actives have a fitted effect of over 55% in size
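ATXN2-luciferase reporter cells (luciferase flanked by upstream and downstream ATXN2 gene portions) were treated 24 h at 37 °C with compounds at up to 57 uM. SteadyGlo luminescence gave expression; GF-AFC fluorescence gave viability.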
TDP1 cell noCPT – qHTS for Inhibitors of human tyrosyl-DNA phosphodiesterase 1 (TDP1): qHTS in cells in absence of CPT | DT40 Tdp1-/- hTDP1 cells, no CPT, ATP luminescence, 48 h | Potency, µM (top dose mostly 46.2 µM), without a hit: at the top dose activity change, negative = growth inhibition, hits mostly inhibitors | 420,000 compounds, 15% hits | AID 686978, 2013; further: on the % scale 0 is the no-effect control and ±100 the full control effect; nearly all actives have a fitted effect of over 55% in size
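Growth kinetics read by CellTiter-Glo luminescence after ≥48 hr at 37 °C. Cells: DT40 Tdp1-/- stably carrying human TDP1, 400 per well, compound exposure in the absence of CPT (DMSO vehicle).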
S2 tox – reduces viability in counter-screen for ATXN expression inhibitors | AID 651635 | Potency, µM (highest dose often 56.7 µM), usual class: cytotoxic | 400,000 compounds, 0.49% hits | S2 cells (HEK-293 line with an ATXN2-luciferase reporter) viability, CellTiter-Fluor protease fluorescence, 24 h; further: nearly all actives have a fitted effect of over 40% in size
TDP1 cell CPT – growth inhibition of DT40 Tdp1-/-;hTDP1 cells with camptothecin (screen for TDP1 inhibitors). chicken DT40 Tdp1-/-;hTDP1 cells + 20 nM CPT, ATP luminescence, 48 h. Potency, µM (series often up to 46.2 µM), inactives show at the top dose activity change, negative = growth inhibition, usual class: inhibitors. 420,000 compounds, 12% hits. AID 686979; further: on the % scale 0 is the no-effect control and ±100 the full control effect; nearly all actives have a fitted effect of over 55% in size
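Chicken DT40 Tdp1-/- cells complemented with human TDP1, 400 cells/well, exposed to compounds plus 20 nM camptothecin for at least 48 h at 37 C; viability read as ATP content by CellTiter-Glo luminescence.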
TGFb inhibitor – inhibitors of TGF-b signaling; HepG2 CAGA-GFP TGF-b/SMAD3 reporter, GFP fluorescence, 18 h; TGF-beta stimulated, 500 pg/mL final; Potency, µM (series often up to 46.1 µM), inactives show at the highest dose activity, negative = inhibition, hits mostly inhibitors; 410,000 compounds, 1.2% hits; further: on the % scale 0 is the no-effect control and ±100 the full control effect; nearly all actives have a fitted effect of over 65% in size
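First, reporter cells (HEPG2 CAGA-GFP) rested 2 h at 37 degrees C. Next, compounds were pinned in and TGF-beta added to 500 pg/mL final. After 18 h, GFP was imaged per cell and summed per well.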
HepG2 tox – kills HepG2 cells in TGF-b inhibitor counter-screen. HepG2 CAGA-GFP viability, ATP luminescence, 18 h. Potency, µM (doses to about 46.1 µM), inactives show at the top dose activity change, negative = cytotoxicity, usual class: cytotoxic. 410,000 compounds, 0.76% hits
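HepG2 CAGA-GFP cells (1000/well, DMEM with 1% FBS) received compound, then TGF-beta at 500 pg/mL final, and were incubated 18 hours at 37 degrees C. Viability was read by CellTiter-Glo luminescence. Media-only wells were set as complete cell-killing and DMSO as no toxicity.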
* hit, by the source's call; i = inactive; ? = inconclusive; . = not tested or not shown; [ ] = another dose, or the depositor's remark. The list is not random: actives were taken first. Their share in the collection is about 17%. The call rests on the fitted dose curve; in most records, active means well fitted curve in the direction sought with a large enough effect; inconclusive means small, poorly fitted or top-dose-only effect, or another doubt; inactive means no such curve, though single readings can be large; an effect the other way counts as inactive or inconclusive. Potency means the concentration at half of the fitted maximal effect.

SMILES | ATXN2 expr inh | TDP1 cell noCPT | S2 tox | TDP1 cell CPT | TGFb inhibitor | HepG2 tox
Cc1cc(C)c(-c2cc(C(=O)Nc3cc(C)ccc3C)[nH]n2)c(O)c1 | -19% | ? | i | -14% | -4% | 3%
CCCCC[C@@H](C)N1C[C@@H](COCc2ccccc2)Oc2cc(N3CC[C@H](O)C3)ccc2S1(=O)=O | ? | 16µM* | ? | ? | . | .
S=C(NCc1ccccc1)N1CCN(C(=S)NCc2ccccc2)CC1 | -3% | 2% | i | -2% | 0% | -1%
Cn1c(=O)c2cc(C(=O)NCCCN3CCN(c4ccc(F)cc4)CC3)sc2c2ccccc21 | ? | 2.9µM* | i | ? | 1% | -18%
CSc1ccc(C2C(C#N)=C(N)Oc3cc4c(cc32)OCO4)cc1 (stereo not given) | -37% | ? | i | 21µM* | 13µM* | -39%
COc1ccc(S(=O)(=O)NCc2cc(=O)n(C)c(=O)n2C)cc1F | 7% | 4% | i | -16% | -3% | 5%
O=C(N/N=C/c1cc([N+](=O)[O-])ccc1O)c1cc(-c2ccccc2)nc2ccccc12 | 10µM* | 5.8µM* | ? | 5.8µM* | -17% | -1%
CC(C)(C)c1ccc(C(=O)Nc2c(C(=O)c3ccc(F)cc3)oc3ccccc23)cc1 | -1% | . | i | . | 29% | -26%
COC(=O)c1cc2sc(C)cc2n1Cc1cccc(OC)c1 | . | 23µM* | . | ? | . | -9%
CCCN1CNc2c(c(=O)[nH]c(=S)n2CCc2c(Cl)cccc2Cl)C1 | . | 13µM* | . | 16µM* | . | .
Cc1ccc(S(=O)(=O)NCc2ccc(C(=O)N3CCN(c4ccc([N+](=O)[O-])cc4)CC3)cc2)cc1 | . | 9.2µM* | ? | 16µM* | -25% | -14%
O=C(/C=C/c1ccc(F)cc1)NC(=S)NC1CCCCC1 | . | ? | i | -20% | -7% | -6%
CCC(Sc1nc2cc3c(cc2c(=O)n1Cc1ccco1)OCO3)C(=O)Nc1cccc(OC)c1 (stereo not given) | -24% | ? | ? | ? | -15% | 0%
Cc1ccccc1OCC(=O)Nc1ccc2[nH]ncc2c1 | 9% | -27% | i | -6% | -5% | 2%
CCc1ccc(NC(=O)Cn2nnc(-c3ccc(C)cc3-n3cnnn3)n2)cc1 | . | -21% | i | -6% | ? | -71%
CNC[C@H]1OCc2ccccc2-c2ccccc2C(=O)N([C@@H](C)CO)C[C@H]1C | 2% | -6% | i | 5% | 0% | 4%
CCOC(=O)C1CCCN(C(=O)c2ccc(Cl)c(S(=O)(=O)N3CCc4ccccc43)c2)C1 (stereo not given) | -15% | 13µM* | i | ? | -3% | 0%
Cc1cc(/N=C/C=C2\N(C)c3ccccc3C2(C)C)n(CCC#N)n1 | ? | 4.6µM* | . | 5.8µM* | -19% | -22%
Cn1c(C(=O)NCCCN2CCN(c3ccc(F)cc3)CC2)cc2c(=O)n(C)c3ccccc3c21 | 0% | ? | i | ? | 9% | -9%
COc1ccc(NS(=O)(=O)c2ccc3c(c2)CC(C)N3C(C)=O)c(OC)c1 (stereo not given) | -13% | 21µM* | i | 18µM* | -17% | -1%
Oc1ccc(Cl)cc1N=Nc1ccccc1 | . | -28% | i | -21% | 0% | -23%
O=C1C2=C(c3ccccc31)[N+](=O)C1CCCCC1N2[O-] (stereo not given) | 18% | 15µM* | i | 23µM* | -7% | -24%
O=C(N/N=C\c1ccc(O)c([N+](=O)[O-])c1)c1ccccc1-n1cccc1 | -2% | ? | i | -5% | -7% | -29%
COc1ccc(S(=O)(=O)N2CCOCC2)cc1NC(=O)C1CCCN1C(=O)c1cccs1 (stereo not given) | . | ? | i | 0.26µM* | -14% | 4%
Cc1ccc2ccccc2n1 | . | 5% | . | 5% | 4% | 1%
SMILES | ATXN2 expr inh | TDP1 cell noCPT | S2 tox | TDP1 cell CPT | TGFb inhibitor | HepG2 tox
Cn1cccc1Cc1nnc(SCC(=O)Nc2ccc(F)cc2F)n1-c1ccc(F)cc1 | 7% | ? | i | ? | -9% | -13%
Cn1nc(-c2ccc(OCC(=O)Nc3cccc(C(F)(F)F)c3)cc2)c2ccccc2c1=O | -7% | ? | ? | ? | ? | 1%
Fc1ccc(-c2nc3c4ccccc4ccn3c2Cc2ccsc2)cc1 | 48% | 15µM* | i | 15µM* | ? | -19%
COc1ccc(C)cc1N(CC(=O)Nc1ccc(S(=O)(=O)N2CCCC2)cc1)S(C)(=O)=O | 7% | -20% | i | -12% | -1% | -25%
COc1cc(-c2nnc(-c3ccncc3)o2)ccc1OCc1ccccc1 | 0% | 9.2µM* | i | ? | -1% | -3%
C=CCN1C(=O)C2C(C(=O)NC3CCCC3)C3C=CC2(O3)C1C(=O)NC1CCCC1 (stereo not given) | 23% | 17% | i | -1% | 3% | 5%
NC(=O)c1ncn([C@@H]2O[C@H](CO)[C@@H](O)[C@H]2O)c1N | 2% | -1% | i | -3% | . | .
Cc1nc(N2CCCC2)c2c(C(=O)N3CCN(c4cc(Cl)ccc4C)CC3)c(C)oc2n1 | . | 18µM* | . | ? | ? | -16%
Cc1ccc(S(=O)(=O)c2c(Nc3cc(C)ccc3C)sc(C(=O)c3ccc4c(c3)OCO4)c2N)cc1 | . | 7.3µM* | . | 6.5µM* | -2% | -37%
Cc1ccc(S(=O)(=O)N2CCC(=O)N(C(COCc3cccc(C)c3)C(C)C)CC2)cc1 (stereo not given) | -13% | ? | i | ? | 16% | 7%
